Test [1] can be described thus: P-glycoprotein substrates identified in KB-3-1 adenocarcinoma cell line, qHTS therapeutic library screen (AID 1346986). Further: nearly all actives have a fitted effect of over 60% in size. Summed up:
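Compounds were tested in dose-response against KB-3-1 and KB-8-5-11 cells at 37 degree C for 72 h, and viability was measured by luminescence. AC50 values came from curve fitting with class-based activity calls.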
(In general: Quantitative high-throughput screening tests each substance at several concentrations.)

Test [2] in a line: P-glycoprotein substrates identified in KB-8-5-11 adenocarcinoma cell line, qHTS therapeutic library screen (AID 1346987). Further: nearly all actives have a fitted effect of over 65% in size. The procedure, abridged:
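P-gp-mediated resistance screen: KB-8-5-11 cells treated 72 h with compounds in dose-response. CellTiter-Glo viability.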

Experimental findings from PubChem BioAssay (NCATS) are described below.

Records with an inconclusive call do not appear. Activity calls are given as the source filed them. The call rests on the fitted dose curve; in most records, active means well fitted curve in the direction sought with a large enough effect; inconclusive means small, poorly fitted or top-dose-only effect, or another doubt; inactive means no such curve, though single readings can be large; an effect the other way counts as inactive or inconclusive.

As for `O=C(/C=C/N1C[C@@H]2C[C@@H]1CN2c1ccccn1)c1ccccc1O`, the Potency entry in test [1] and in test [2] was “inactive” in each case.
As for `CSCC1OC(n2cnc3c(N)ncnc32)C(O)C1O` (stereo not given), the Potency result in test [1] and in test [2] was “inactive” throughout.
Consider `C[C@@H]1O[C@@H](O[C@H]2[C@H](Oc3cc(O)c(C(=O)CCc4ccc(O)cc4)c(O)c3)O[C@H](CO)[C@@H](O)[C@@H]2O)[C@H](O)[C@H](O)[C@H]1O`, for which the Potency entry in test [1] and in test [2] was “inactive” throughout.
As for `O=C(c1c2ccccc2cc2ccccc12)N1CCC(N2CCC[C@@H](C(=O)N3CCOCC3)C2)CC1`, the Potency result in test [1] and in test [2] was “inactive” throughout.
Turning to `C=C1CC2C3(C)C(O)CC(=O)C(C)(C)C3C(O)C(OC(C)=O)C2(C)C2C(=O)OC(C)(C(=O)OC)C(=O)C12C` (stereo not given), the Potency entry in test [1] and in test [2] was “inactive” in each case.
As for `Cc1noc2c1-c1ccccc1C(c1ccc(Cl)cc1)=N[C@H]2CC(N)=O`, the Potency entry in test [1] and in test [2] was “inactive” each time.
With `CC(=O)OC12CC(C)C(O)C1/C=C(/COC1OC(CO)C(O)C(O)C1O)CCC1C(/C=C(\C)C2=O)C1(C)C` (stereo not given), the Potency entry in test [1] and in test [2] was “inactive” each time.
Take `CC1CCC2(C(=O)O)CCC3(C)C(=CCC4C5(C)C[C@@H](O)[C@@H](O)C(C)(CO)C5CCC43C)C2C1(C)O` (stereo not given in full): the Potency result in test [1] and in test [2] was “inactive” throughout.
Regarding `COc1cccc(OC)c1-c1nc(C(=O)N[C@@H](CC(C)C)C(=O)O)cn1-c1ccnc2cc(Cl)ccc12`, the Potency entry in test [1] and in test [2] was “inactive” in each case.
Consider `C[C@@H]1O[C@@H](O[C@H]2[C@H](O[C@H]3[C@H](O[C@H]4CC[C@@]5(C)C(CC[C@]6(C)C5CC=C5[C@@H]7CC(C)(C)C[C@@H](O)[C@]7(C)CC[C@]56C)C4(C)C)O[C@H](C(=O)O)[C@@H](O)[C@@H]3O)O[C@H](C(=O)O)[C@H](O)[C@@H]2O)[C@H](O)[C@H](O)[C@H]1O` (stereo not given in full), for which the outcome in test [1] and in test [2] was “inactive [at 9.29 µM]” in each case.
